USP28 inh: inhibitors of human USP28 deubiquitinase. purified USP28, Ub-rhodamine cleavage fluorescence, 30 min. 3% of 47,000 active. inhibition, % at 25 µM. Ubiquitin carboxyl-terminal hydrolase 28 (Homo sapiens), Q96RU2
USP17 inh: inhibitors of human USP17 deubiquitinase; purified USP17, Ub-rhodamine cleavage fluorescence, 3 h; inhibition, % at 50 µM; 6.5% of 47,000 active; AID 1645855, 2021
USP30 block: inhibitors of human USP30 deubiquitinase. Ubiquitin carboxyl-terminal hydrolase 30 (Homo sapiens), Q70CQ3. purified USP30, Ub-rhodamine cleavage fluorescence. inhibition, % at 25 µM. 5.3% of 47,000 active. AID 1645860, 2021
Target sequence (Q70CQ3 whole entry, looked up): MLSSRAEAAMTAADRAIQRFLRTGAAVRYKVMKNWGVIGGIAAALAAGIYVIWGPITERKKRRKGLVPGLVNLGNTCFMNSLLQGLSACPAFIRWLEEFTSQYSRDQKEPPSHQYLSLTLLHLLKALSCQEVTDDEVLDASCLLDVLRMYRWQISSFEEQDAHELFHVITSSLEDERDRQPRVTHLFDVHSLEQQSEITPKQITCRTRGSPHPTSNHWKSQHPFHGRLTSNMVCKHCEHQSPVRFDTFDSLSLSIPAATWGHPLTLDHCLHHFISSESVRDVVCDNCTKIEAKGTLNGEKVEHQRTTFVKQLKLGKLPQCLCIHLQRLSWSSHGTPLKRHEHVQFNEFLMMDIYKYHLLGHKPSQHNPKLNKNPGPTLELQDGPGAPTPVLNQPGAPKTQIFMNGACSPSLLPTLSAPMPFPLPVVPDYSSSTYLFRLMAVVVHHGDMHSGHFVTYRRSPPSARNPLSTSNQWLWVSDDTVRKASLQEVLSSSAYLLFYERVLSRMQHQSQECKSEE
* = called active by the depositor; i = inactive; nt = no result shown. Sampled rows, rich in hits. Any-hit rate of the full collection: about 11%. Cut-off read from the data, not from the text of the source: active = inhibition above about 30%; inactive = the rest.

SMILES	USP28 inh	USP17 inh	USP30 block
Cc1cc(=O)n(CC(=O)Nc2ccc(F)cc2C)c(N2CCCCC2)n1	5	8	21
COc1ccc(Cl)cc1C(=O)OCC(=O)Nc1ccc2c(c1)OCO2	8	14	-33
N#Cc1ccc(S(=O)(=O)N2CCN(c3ncnc4cc(Cl)ccc34)CC2)cc1	21	22	29
CCOc1ccccc1NC(=O)NC1Cc2ccccc2C1	-6	-9	3
Cc1ccccc1OCC(=O)Nc1ccc2c(c1)Sc1ncccc1C(=O)N2C	16	29	-14
COc1ccccc1CC(=O)N1CCC(c2nc3c(nnn3Cc3ccc(F)cc3)c(=O)[nH]2)CC1	0	-1	-1
O=C(NC(c1ccccc1)c1cccnc1)c1ccccc1 (centres undefined)	1	-3	7
COc1ccc(NC(=O)COc2ccc(C(=O)c3ccccc3)cc2)c(OC)c1	-3	12	24
O=C(Nc1ccccc1F)C1=NOC2(CCNCC2)C1	39*	34*	34*
COc1ccc(N2CCn3c(SCC(=O)Nc4cccc(C(F)(F)F)c4)nnc32)cc1	-7	-7	6
COc1ccc(C(=O)Nc2nc3c(s2)CCC3C(=O)NCc2ccncc2)cc1 (centres undefined)	17	18	10
Cc1cccc(NC(=O)Cn2c(C)cc(=O)n3nc(-c4cccs4)nc23)c1	3	47*	10
O=C(OCc1ccc(Br)cc1)c1ccc2ccccc2n1	82*	22	23
COc1ccc(OCC(=O)Nc2ccc(C)c(OCc3cc(=O)n4ccccc4n3)c2)cc1	-13	50*	-56
Cc1ccc(Cl)cc1N1CCN(C(=O)c2cnn3c(-c4ccccc4)cc(-c4ccccc4)nc23)CC1	-8	-2	5
COCCn1c(C(=O)Nc2ccccc2Cl)cc2c(=O)n(C)c(=O)n(C)c21	-10	36*	-3
COc1ccc(CCNCc2c(C(=O)O)c(C)n(-c3ccc(C)cc3)c2C)cc1OC	-6	6	-39
CCCn1nc(-n2cnnc2)c(NC(=O)c2ccccc2OCC)c1C	-1	5	-4
CS(=O)(=O)N(Cc1ccco1)Cc1cc2ccccc2[nH]c1=O	4	-13	-3
COc1cccc(O[C@@H]2C[C@@H](NC(=O)c3cnn(C)c3)[C@H](N3CCCC3)[C@H]2O)c1	1	-14	-32
c1ccc2c(-c3nnc(C4CC4)o3)nnc(NC3CCCCC3)c2c1	15	1	19
COc1ccc(CN(C(=O)c2nc3n(n2)-c2ccccc2S(=O)(=O)N3)C2CC2)cc1	5	11	-12
CS(=O)(=O)N(CC(=O)N1CC(=O)Nc2ccccc21)c1ccccc1	-6	-4	-7
Cc1nc2ccccn2c1C1(O)C(=O)Nc2c(Cl)cc(Cl)cc21 (centres undefined)	21	52*	24
CCCCCCCC[C@@H](C)[C@@H]1OC(=O)[C@H](CO)NC(=O)[C@H](C(=O)c2c[nH]c3ccccc23)NC(=O)[C@@H](CCC(=O)O)NC(=O)[C@H]1C	16	22	27
SMILES	USP28 inh	USP17 inh	USP30 block
O=C(Nc1ccc(-n2cccc2)cc1)c1cccc([N+](=O)[O-])c1	8	8	37*
O=C(O)c1ccc2c(c1)C1(CCCCC1)CN2C(=O)CNC(=O)c1cccnc1	-147	-158	i
CCC(CC)C(=O)N1CCC(c2nc3c(nnn3Cc3ccc(C)cc3)c(=O)[nH]2)CC1	13	13	30
CSc1ccccc1NC(=O)N1CCC2(CC1)NC(=O)C(CC(C)C)NC2=O (centres undefined)	-2	-5	-1
O=C(Cc1nc(-c2cccnc2)n[nH]1)Nc1ccc(F)cc1	15	15	20
O=S(=O)(c1cccc2cccnc12)N1CCCC1c1ccc(F)cc1 (centres undefined)	10	-5	-9
COc1ccccc1OCc1nc(-c2c(-c3c(Cl)cccc3Cl)noc2C)cs1	2	1	10
Cc1cc(-c2cncnc2C2CCCN(C(=O)Cc3ccc(F)cc3)C2)on1 (centres undefined)	5	9	28
CCN1CCN(CCNC(=O)c2ccc(N3CCc4ccccc43)s2)CC1	12	1	-67
COc1ccc(NC(=O)CSC2=NC3(CCCCC3)Nc3ccccc32)c(OC)c1	-4	2	-24
O=C(N[C@H](Cc1ccccc1)C(=O)NCc1cscn1)c1ccccc1F	-9	-3	-12
N#Cc1ccc(NC(=O)COC(=O)c2ccccc2Nc2ccccc2)cc1	27	34*	5
Cc1cc(C)cc(CN2CCN(c3ccc4c(c3)CCC4)C2=O)c1	7	17	12
COc1ccccc1C(=O)N/C(=C\c1ccccc1)C(=O)NCCc1c(C)[nH]c2ccccc12	3	2	9
O=C(c1ccccn1)N1CCC2(CC1)CC1(CO2)Nc2ccccc2-n2cccc21 (centres undefined)	-19	46*	-144
CC(NS(=O)(=O)c1cccc(Cl)c1)C(=O)O (centres undefined)	1	0	30*
CC1[C@@H]2[C@@H](C(=O)N3CCOCC3)C[C@H](CN1C(=O)N(C)C)N2Cc1ccccc1 (some centres undefined)	-4	4	3
COc1ccc(NC2c3ccccc3C(=O)N2c2ccccn2)cc1 (centres undefined)	-2	57*	-77
COc1ccccc1NC(=O)c1coc(NC(=O)c2ccccc2)n1	-2	-12	-14
NS(=O)(=O)c1ccc(NC(=O)CNCCc2ccc(F)cc2)cc1	4	-11	18
COCCNC(=O)Cn1nnc(-c2ccc(-c3ccc(OC)cc3)cc2)n1	11	26	35*
Cc1cc(C)nc(Nc2ccc(C3CCN(S(=O)(=O)N(C)C)CC3)nc2)n1	14	2	11
Cc1cccc(-n2c(=O)[nH]c3c(C(N)=O)nc(C4CCCCC4)nc32)c1	24	28	49*
COc1ccc(-c2noc(CC(=O)Nc3cccc(OC)c3)n2)cc1	0	25	-18
O=c1c2cc([N+](=O)[O-])ccc2nc(CN2CCN(c3ncccn3)CC2)n1-c1ccccc1F	2	-7	32*
SMILES	USP28 inh	USP17 inh	USP30 block
O=C(O)CCC(=O)Nc1cccc(-c2nnc(-c3ccccc3)o2)c1	8	19	33*
CCOC(=O)CC(NC(=O)CCc1c(C)nc2c(c1C)c(=O)n(C)c(=O)n2C)c1ccc(C)cc1 (centres undefined)	4	14	31*
COc1ccccc1NC(=O)c1ccc(S(=O)(=O)N(C)Cc2ccccc2)cc1	24	18	34*
CC(=O)Nc1ccc(-n2cnc(C(=O)NC3CCC(C)CC3)c2)nc1 (centres undefined)	-2	12	-87
Cc1cc(Nc2nc(C)c(C)s2)nc(C2CCCN(CCO)C2)n1 (centres undefined)	nt	-23	nt
O=C(Nc1cccnc1)C1CCCN(c2ncnc3nc[nH]c23)C1 (centres undefined)	-2	-1	0
COC1=C(OC)C(=O)C(C/C=C(/C)CC/C=C(\C)CC/C=C(\C)CC/C=C(\C)CC/C=C(\C)CC/C=C(\C)CCC=C(C)C)=C(C)C1=O	10	10	8
O=C(CCc1nnc2ccc(N3CCCCC3)nn12)NC1CCCC1	-1	7	3
CCC(=O)Nc1c(C)noc1/C=C\c1ccc(S(=O)(=O)Nc2ccc(F)cc2F)cc1	3	22	46*
COc1ccc(-c2cc3n(C)c(C)c(CCC(=O)NCc4ccc(F)cc4)c(=O)n3n2)cc1	17	66*	54*
NCCC[C@H](N)CC(=O)NC1CNC(=O)[C@H]([C@@H]2C[C@H](O)N=C(N)N2)NC(=O)/C(=C/NC(N)=O)NC(=O)C(CO)NC(=O)C(CO)NC1=O (some centres undefined)	3	11	21

High-throughput results deposited in PubChem by Buhrlage Lab, Dana-Farber Cancer Institute and Novartis Institutes for BioMedical Research (Cambridge, Mass).
